Hits are enriched below; roughly 20% of the tested compounds scored in any of these assays.
HCMV antiviral: inhibitors of human cytomegalovirus; AID 1259415; 4.5% of 410,000 active; HFF cells, HCMV-luciferase reporter, 72 h; stronger effect = lower value; activity change, negative = inhibition, % at 57.5 µM; in the data active = activity change below about -60%; inconclusive = no clear call, values can overlap the other calls; inactive = above about -39%; also: % is scaled to controls: 0 for no effect and ±100 for the full control effect
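Cell-based, HFFs, 1000 cells/well, 16 h 37C; cpds in DMSO + HCMV-luc, MOI 1 PFU/cell; 72 h 37C; OneGlo luminescence after 5 min RT; norm. to buffer vs Salinomycin 10uM.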
CHX counter: counter-screen for Shiga toxin inhibitors: cycloheximide protein synthesis inhibition | cell reporter, cycloheximide protein synthesis inhibition counterscreen | max response, % | 12% of 300,000 active | AID 2314; in the data active = max response mostly above about 13%, no sharp cut-off; inactive = mostly below about 14%; also: read at 38.3 µM for the half of the compounds with a filed dose; 0% is about no effect
Pf growth 96h: P. falciparum growth inhibition at 96 hour, primary screen for plastid delayed-death inhibitors. P. falciparum luciferase reporter growth, 96 h. Potency, µM (highest dose often 28.7 µM), without a hit: at the highest dose activity change, negative = inhibition, hits mostly inhibitors. 6.9% of 320,000 active. AID 504834; also: potency is read from the fitted curve at half-maximal effect; % is scaled to controls: 0 for no effect and ±100 for the full control effect
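Cell-based qHTS: luciferase-tagged P. falciparum in erythrocytes (2% hematocrit, 0.05% parasitemia final) incubated with compounds for 96 hours, 37 C, 5% CO2; luciferase detection reagent then added and luminescence measured.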
Pf growth 48h: P. falciparum growth inhibition at 48 hours (one generation) | AID 504832 | P. falciparum luciferase growth in erythrocytes, 48 h | Potency, µM (titrated, usually from 28.7 µM), inactives show at the top dose activity change, negative = inhibition, actives largely listed as inhibitors | 5.9% of 310,000 active; also: potency is read from the fitted curve at half-maximal effect; % is scaled to controls: 0 for no effect and ±100 for the full control effect
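Growth was read as firefly luciferase luminescence after a 48 h, 37 C, 5% CO2 exposure of compounds to reporter-bearing P. falciparum cultures (0.1% parasitemia, 2% hematocrit final) in Albumax-supplemented RPMI 1640.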
Shiga toxin inh: Shiga toxin inhibition | Vero cells, Shiga toxin protein synthesis inhibition reporter | inhibition, % at 38.7 µM | 9.2% of 290,000 active | AID 2315; in the data active = inhibition mostly above about 28%, no sharp cut-off; inactive = mostly below about 43%; also: 0% is about no effect
Numbers without * were called inactive; [ ] = remark or other dose. Unless noted, calls follow the shape of the dose curve; as a rule, active = well fitted inhibition curve with a large enough effect; inconclusive = small, poorly fitted or top-dose-only effect, or another doubt; inactive = no such curve, though single readings can be large or run the other way.

For CCOc1cc2nc(-c3ccc(OC)c(OC)c3)nc(NCCCN3CCOCC3)c2cc1OC the results were HCMV antiviral 54, CHX counter -5, Pf growth 96h 0.074µM* and Shiga toxin inh -13.
Screening Cc1ccc(N(C)S(=O)(=O)c2cc(-c3cnc(C4CC4)o3)ccc2C)cc1 returned HCMV antiviral -18, CHX counter -3, Pf growth 96h 7%, Pf growth 48h inconclusive and Shiga toxin inh 3.
`CC(NC(=O)c1ccccc1NC(=O)CN1CCc2ccccc2C1)c1ccccc1` (centres undefined) gave HCMV antiviral -19, CHX counter -2, Pf growth 96h 13µM*, Pf growth 48h inconclusive and Shiga toxin inh -5.
For CCOC(=O)CSc1cccc2cccnc12 the results were HCMV antiviral -87*, CHX counter 17, Pf growth 96h -25%, Pf growth 48h inconclusive and Shiga toxin inh 53*.
CC1CN(c2nc3ccccn3c(=O)c2C=O)CC(C)O1 (centres undefined) was read as HCMV antiviral 29, CHX counter -4, Pf growth 96h 12µM*, Pf growth 48h 20% and Shiga toxin inh 23.
CCc1ccc(NC(=O)c2sc(-n3nc(C)c(CCC(C)C)c3C)nc2C)cc1 was read as HCMV antiviral -4.
CNc1nn(-c2cccc(Cl)c2)nc1N was read as HCMV antiviral 94, CHX counter 47*, Pf growth 96h 0%, Pf growth 48h 139% and Shiga toxin inh 90*.
Screening COCCCNC(=O)c1cc2cc3cc(OC)ccc3nc2o1 returned HCMV antiviral 8, CHX counter 20*, Pf growth 96h -21%, Pf growth 48h 10µM* and Shiga toxin inh 19.
For CCOC(=O)C1C(=O)NC(c2ccccc2)=NC1c1ccc(Br)cc1 (centres undefined) the results were HCMV antiviral -9, CHX counter -2, Pf growth 96h 19%, Pf growth 48h 2% and Shiga toxin inh -15.
Cn1c(CN2CCOCC2)nc2cc(NC(=O)COc3ccc([N+](=O)[O-])cc3)ccc21 was read as HCMV antiviral -71*, CHX counter -1, Pf growth 96h inconclusive, Pf growth 48h inconclusive and Shiga toxin inh -11.
CCCc1ccc(OCc2ccc(C(=O)OC)o2)c(OC)c1 was read as HCMV antiviral 67, CHX counter 76*, Pf growth 96h -1%, Pf growth 48h 123% and Shiga toxin inh 146*.
Screening CN1CCN(C(=O)/C(=C\c2cccnc2)NC(=O)c2cccc(Br)c2)CC1 returned HCMV antiviral -33, CHX counter 1, Pf growth 96h -23%, Pf growth 48h -11% and Shiga toxin inh 20.
For CC(=O)c1ccc(N(CC(=O)NC2CCCC2)C(=O)CCC(=O)Nc2cc(C)on2)cc1 the results were HCMV antiviral 7, CHX counter -4, Pf growth 96h 12%, Pf growth 48h 12% and Shiga toxin inh -6.
COc1ccccc1C1Nc2ccccc2-n2c(-c3ccccc3)c3c(=O)n(C)c(=O)n(C)c3c21 (centres undefined) was read as HCMV antiviral -96*.
Screening c1ccc(-c2nccnc2-c2ccccc2)cc1 returned HCMV antiviral 31, CHX counter 13, Pf growth 96h 90%, Pf growth 48h inconclusive and Shiga toxin inh 2.
CC(=O)c1cccc(NC(=O)/C(=C\c2ccco2)NC(=O)c2cccs2)c1 was read as HCMV antiviral 28, CHX counter 13*, Pf growth 96h inconclusive, Pf growth 48h 18% and Shiga toxin inh 29*.
For NCC(c1ccccc1)c1c[nH]c2ccccc12 (centres undefined) the results were HCMV antiviral 57, CHX counter -2, Pf growth 96h -24%[5.75 µM], Pf growth 48h 7% and Shiga toxin inh -7.
Cc1sc2ncnc(N3CCCCC3)c2c1C was read as HCMV antiviral inconclusive, CHX counter -2, Pf growth 48h 0% and Shiga toxin inh -22.
Screening O=C(CCN1CCC(c2ccccc2)C1)c1ccccc1 (centres undefined) returned HCMV antiviral 56, CHX counter 5, Pf growth 96h -11%, Pf growth 48h inconclusive and Shiga toxin inh -13.
Screening Cc1ccc2c(CN(C)Cc3ccc(OC(F)F)cc3)cc(=O)oc2c1C returned HCMV antiviral -31, CHX counter 6, Pf growth 96h inconclusive, Pf growth 48h inconclusive and Shiga toxin inh 28.
`CN(C)S(=O)(=O)c1ccc2c(c1)nc(CCC(=O)Nc1ccc(N3CCOCC3)cc1)n2C` gave HCMV antiviral -2, CHX counter -1, Pf growth 96h -12%, Pf growth 48h inconclusive and Shiga toxin inh 10.
`CC[n+]1c(/C=C2\C=C(C)CC(C)(C)C2)sc2ccccc21` gave HCMV antiviral -19, CHX counter -3, Pf growth 96h inconclusive, Pf growth 48h 0.33µM* and Shiga toxin inh -9.
`Cc1ccc(Cl)cc1-n1c(=O)c2sc3ccccc3c2n(CC(=O)NC2CCCC2)c1=O` gave HCMV antiviral -14.
`Cc1ccc(Oc2cc(-n3nc(C)cc3C)ncn2)cc1` gave HCMV antiviral 4, CHX counter 17*, Pf growth 96h 72%, Pf growth 48h 40% and Shiga toxin inh 59*.
O=C(NCC(Cl)c1ccc2ccccc2c1)c1c(F)cccc1F (centres undefined) was read as HCMV antiviral 20, CHX counter 33*, Pf growth 96h 9%, Pf growth 48h -9%[0.00184 µM] and Shiga toxin inh 9.
`COc1cc(/C=N/Nc2ccc(Cl)c(C(=O)O)c2)ccc1OC(=O)c1ccccc1F` gave HCMV antiviral 38, CHX counter 29*, Pf growth 96h 291%, Pf growth 48h 87% and Shiga toxin inh 70*.
`COc1ccc(CNC(=O)C2CC(c3ccccc3C(F)(F)F)=NO2)cc1` (centres undefined) gave HCMV antiviral 26, CHX counter 1, Pf growth 96h 72%, Pf growth 48h 46% and Shiga toxin inh -4.
For Cc1ccc(S(=O)c2ccc([N+](=O)[O-])c3nonc23)cc1 (centres undefined) the results were HCMV antiviral -95*.
Screening CCC(=O)C1=C(c2ccc(F)cc2)N(C(=O)CC)n2c(nnc2C2CCCCC2)S1 returned HCMV antiviral -25.
For CSc1ccccc1NC(=O)C1CCN(S(C)(=O)=O)CC1 the results were HCMV antiviral -26, CHX counter -3, Pf growth 96h inconclusive, Pf growth 48h 6% and Shiga toxin inh 44.
`CCOC(=O)C1=C(CN2CCCCC2)NC(=O)NC1c1ccc(C)cc1` (centres undefined) gave HCMV antiviral -15.
Clc1ccc(-c2nnc(N3CCOCC3)o2)cc1 was read as HCMV antiviral -10, CHX counter 31*, Pf growth 96h 41%, Pf growth 48h 77% and Shiga toxin inh 90*.
